Records with an inconclusive call do not appear. A call without a number means that no potency is given here. Values without a mark were called inactive. Calls of active or inactive are those of the source. The call rests on the fitted dose curve; in most records, active means well fitted inhibition curve with a large enough effect; inconclusive means small, poorly fitted or top-dose-only effect; inactive means flat fitted curve, though single readings scatter.
Assay: P-glycoprotein substrates identified in KB-8-5-11 adenocarcinoma cell line, qHTS therapeutic library screen (AID 1346987); further: nearly all actives have a fitted effect of over 65% in size
Details: KB-8-5-11 (P-gp overexpressing) viability, CellTiter-Glo, 72 h; series mostly up to 44.5 µM
Procedure, shortened: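 KB-8-5-11, a colchicine-selected P-gp-overexpressing KB-3-1 subline, was grown without colchicine for the assay. Cells were seeded at 500 cells/well, dosed in concentration-response and incubated 72 h at 37 degree C, 5% CO2. Viability was read by CellTiter-Glo luminescence.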
Potency means the concentration at half of the fitted maximal effect.

SMILES	Potency	activity change, negative = cytotoxicity	outcome
C=CC(C)(C)c1[nH]c2cc3c(cc2c1CC1NC(=O)C2CCCN2C1=O)C=CC(C)(C)O3 (stereo unspecified)	inactive		
CCc1cnn2c(NCc3ccc[n+]([O-])c3)cc(N3CCCCC3CCO)nc12 (stereo unspecified)	0.206 µM (active)		
CC1(C)CCCC2(C)C1CC=C1C(=O)OC(O)C12O (stereo unspecified)	inactive		
CC(=O)C1=C(C)N(c2cccc(C(F)(F)F)c2)C(=O)N[C@H]1c1ccc(C#N)nc1		-2.98% [at 9.29 µM]	
OC[C@H]1O[C@@H](OCCc2ccc(O)cc2)[C@H](O[C@@H]2OC[C@](O)(CO)[C@H]2O)[C@@H](O)[C@@H]1O	inactive		
CC(C)CC1NC(=O)C2CC3(O)c4ccccc4NC3N2C1=O (stereo unspecified)	inactive		
O=C(Nc1nc2ccccc2n1CCc1ccccc1)c1ccccc1	inactive		
CCOc1ccc(S(=O)(=O)n2c(C)nc3ccccc32)cc1	inactive		
C=CC(C)(O)C(O)CC1C(C)(O)C(O)C(O)C2C(C)(C)CCCC21C (stereo unspecified)	inactive		
C[C@@H]1C[C@@H](O)[C@@]23CO[C@@H](O)[C@@H]2CCC[C@@H]3[C@@]12C[C@@H](c1ccoc1)OC2=O	inactive		
CC(Nc1ncnc2nc[nH]c12)c1cc2cccc(Cl)c2c(=O)n1-c1ccccc1 (stereo unspecified)	inactive		
C[C@@H]1C(=O)O[C@H]2C[C@]34[C@H]5C[C@@H](C(C)(C)C)[C@]36[C@@H](OC(=O)[C@H]6O)O[C@]4(C(=O)O5)[C@]21O	inactive		
CC(/C=C/C1=CC2=CC(=O)C(C)(O)C(O)C2=CO1)=C\C(C)CCO (stereo unspecified)	inactive		
COC1CC(O[C@H]2CC[C@@]3(C)C(CCC4C3[C@H](OC(C)=O)[C@@H](OC(=O)/C=C/c3ccccc3)[C@]3(C)C(C(C)=O)CC[C@]43O)C2)OC(C)C1OC1CC(OC)C(OC2CC(OC)C(OC3OC(C)C(OC4OC(CO)C(O)C(O)C4O)C(OC)C3O)C(C)O2)C(C)O1 (stereo partly specified)		-0.0477% [at 9.29 µM]	
CCC(COC)n1nnc2c(Nc3ccc(OC)cc3C)nc(C)cc21 (stereo unspecified)	inactive		
O=C1CSc2ccccc2N1Cc1cccc(C(F)(F)F)c1	inactive		
CCOc1cc(N2CCC(O)CC2)ccc1Nc1ncc2c(n1)N(C1CCCC1)CCC(=O)N2C	11.6 µM (active)		
C[C@@H]1O[C@@H](O[C@H]2[C@H](O)[C@@H](O[C@@H]3O[C@H](CO)[C@@H](O)[C@H](O[C@@H]4O[C@H](CO)[C@@H](O)[C@H](O)[C@H]4O)[C@H]3O)[C@H](O[C@H]3CC[C@@]4(C)C(=CC[C@@H]5C4CC[C@@]4(C)C5C[C@@H]5OC6(CC[C@@](C)(CO[C@@H]7O[C@H](CO)[C@@H](O)[C@H](O)[C@H]7O)O6)[C@@H](C)[C@@H]54)C3)O[C@@H]2CO)[C@H](O)[C@H](O)[C@H]1O (stereo partly specified)		3.17% [at 9.29 µM]	
COc1cc(C(=O)OC[C@H]2O[C@@H](Oc3ccccc3/C=C/C(=O)O)[C@H](O)[C@@H](O)[C@@H]2O)cc(OC)c1OC	inactive		
CC1OC(OC2C(C)OC(OC3C(O)C(CO)OC(O[C@H]4CC[C@@]5(C)C(CC[C@]6(C)C5CC=C5C7[C@@H](C)[C@H](C)CC[C@]7(C(=O)O)CC[C@]56C(=O)O)C4(C)C)C3O)C(O)C2O)C(O)C(O)C1O (stereo partly specified)			inactive [at 9.29 µM]
CCOc1ccc2nc(SCCN3CCOCC3)[nH]c2c1	inactive		
C/C=C(\C)C(=O)O[C@@H]1CC2[C@@H](CC=C3C[C@@H](O[C@H]4C[C@H](OC)[C@H](O[C@H]5C[C@H](OC)[C@H](O[C@@H]6O[C@H](C)[C@@H](O[C@H]7C[C@H](OC)[C@H](O[C@@H]8O[C@H](CO)[C@@H](O)[C@H](O)[C@H]8O)[C@@H](C)O7)[C@H](OC)[C@H]6O)[C@@H](C)O5)[C@@H](C)O4)CC[C@@]32C)[C@@]2(O)CC[C@H](C(C)=O)[C@@]12C (stereo partly specified)			inactive [at 9.29 µM]
C/C(=C\CC[C@@H](C)[C@H]1CC(O)[C@@]2(C)C3CC[C@H]4C(C)(C)[C@@H](OC5OCC(O)C(O)C5OC5OC(CO)C(O)C(O)C5O)CC[C@@]45C[C@@]35CC(O)[C@]12C)C(=O)O (stereo partly specified)	inactive		
Cc1[nH]c2ccccc2c1CCNC(=O)c1ccccc1F	inactive		
COc1cc(C)c(C(=O)Oc2cc(C)c(C(=O)Oc3cc(C)c(C(=O)NC(C)C(=O)O)c(O)c3)c(O[C@@H]3O[C@H](CO)[C@@H](O)[C@H](O)[C@H]3OC(C)=O)c2)c(OC)c1 (stereo partly specified)	inactive		
C/C=C/c1ccc2oc(-c3ccc(O)c(OC)c3)c(C)c2c1	inactive		

— PubChem BioAssay (NCATS)
